We go through 40 compounds from PubChem BioAssay (NCATS).

Molecules are shown by their SMILES. Where “and” joins values, the source holds several entries; their conditions need not be identical. Equal values may be shown once. A number with no mark means an inactive call. Calls come from the whole dose curve; as a rule, active = well fitted activation curve with a large enough effect; inconclusive = small, poorly fitted or top-dose-only effect; inactive = flat fitted curve, though single readings scatter.

In the assay the target is Peroxisome proliferator-activated receptor alpha (Homo sapiens) (UniProt Q07869). The experiment in a line: qHTS assay for small molecule agonists of the peroxisome proliferator-activated receptor alpha (PPARalpha) signaling pathway (AID 651778). Note: % of control where 0% means no effect. As to conditions: PathHunter PPARalpha complementation, chemiluminescence, 6 h; max response: active compounds read high. The text has this: National Center for Advancing Translational Sciences [NCATS]
Sequence of Peroxisome proliferator-activated receptor alpha (Homo sapiens) (Q07869 whole entry, looked up): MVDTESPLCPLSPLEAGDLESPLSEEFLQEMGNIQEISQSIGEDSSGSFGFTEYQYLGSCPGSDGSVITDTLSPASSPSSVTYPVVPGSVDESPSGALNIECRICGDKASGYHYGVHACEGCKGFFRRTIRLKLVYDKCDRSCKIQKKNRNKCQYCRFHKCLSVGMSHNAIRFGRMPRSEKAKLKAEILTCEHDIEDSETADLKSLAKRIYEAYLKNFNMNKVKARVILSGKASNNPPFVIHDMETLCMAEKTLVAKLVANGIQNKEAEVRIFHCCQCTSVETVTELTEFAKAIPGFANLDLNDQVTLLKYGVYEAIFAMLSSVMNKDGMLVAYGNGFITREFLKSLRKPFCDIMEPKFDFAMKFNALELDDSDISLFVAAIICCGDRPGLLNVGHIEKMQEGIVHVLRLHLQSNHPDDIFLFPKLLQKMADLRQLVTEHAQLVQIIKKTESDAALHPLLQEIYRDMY
NIH Chemical Genomics Center [NCGC]
U.S. Environmental Protection Agency [EPA]
National Institutes of Environmental Health Sciences [NIEHS]
National Toxicology Program [NTP]
The Peroxisome proliferator-activated receptors (PPARs) are lipid-activated transcription factors of the nuclear receptor superfamily with three distinct subtypes (alpha, garmma and beta/delta). All these subtypes heterodimerize with retinoid X receptor and have different physiological functions. PPARalpha is highly expressed in tissues with high rates of mitochondrial fatty acid oxidation, such as liver, heart, muscle, kidney and cells of the arterial wall. PPARalpha is a major regulator of lipid metabolism and energy homeostasis.
A cell based assay was used to identify activators of PPARalpha. The assay detects binding of a ligand to PPARalpha leading to its activation, translocation and complementation thus forming a functional enzyme capable of hydrolyzing the substrate molecule and generating chemiluminescent signal.
2,000 cells in 6 uL/well were dispensed into white wall/solid bottom 1536-well plates using a Multidrop Combi (Thermo Scientific) dispenser. After incubation 37 C and 5% CO2 overnight, 23 nL compound or DMSO only were transferred by a pin tool. The plates were incubated for 6 hr at 37 C and 5% CO2. 3 ul PathHunter detection reagent (Discoverx) was then added to each well and following 60 min incubation at room temperature, chemiluminescence was quantified on a ViewLux CCD-based plate reader.
On the technique in general: qHTS replaces the single test concentration by a dilution series.
Turning to `CCNc1nc(N)nc(Cl)n1`, the max response is -2.09% and -1.78%.

For the compound `CCOC(=O)C(C)Oc1ccc(Oc2cnc3cc(Cl)ccc3n2)cc1` (stereo not given), the max response was 11.2%.

On to `CCCCCCCCCCCC(=O)OC`, for which the max response was 2.34%.

Turning to `COC(=O)C(C)Oc1ccc(Oc2ncc(C(F)(F)F)cc2Cl)cc1` (stereo not given), the max response was 0.508%.

For the compound `COCCOCCOCCOC`, the max response is -0.298%.

On to `O=C(O)CCCCCCCCCCC(=O)O`, for which the max response is -1.09%.

On to `CC1(C)C(=O)NC(=O)N1CO`, for which the max response was -1.57%.

As to `CSC(=O)c1cccc2nnsc12`, the max response is -3.32%.

`CC(C)c1ccc(C(C)C)cc1`: the max response is -2.48%.

As to `CC(C)CCCCOC(=O)c1ccccc1C(=O)OCCCCC(C)C`, the max response is 2.93%.

Consider `CC(C)C(=O)OCC(C)(C)C(O)C(C)C` (stereo not given), for which the max response is -0.497%.

Consider `C[C@]12CC[C@@H]3c4ccc(O)cc4CC[C@H]3[C@@H]1CC[C@H]2O`, for which the max response is -0.0791%.

With `CCCCCCCCCC(C)=O`, the max response is 0.198%.

Consider `CC(C)Cc1c(C(=O)O)c(C(F)F)nc(C(F)(F)F)c1C1=NCCS1`, for which the max response is -0.845%.

As for `CCO[Si](CCC#N)(OCC)OCC`, the max response was -0.819%.

As for `CC(C)CC(C)(O)C#CC(C)(O)CC(C)C` (stereo not given), the max response was -1.54%.

Turning to `O=C(Cl)c1cccc(C(=O)Cl)c1`, the max response was -0.213%.

As to `O=C(Nc1ccccc1)c1cc(Cl)ccc1O`, the max response is 0.537%.

For the compound `CCCCCCCCCCCCCCN`, the max response is -1.81%.

On to `OC1CCCCCCCCCCC1`, for which the max response is -2.43%.

With `Cl[Si](Cl)(Cl)c1ccccc1`, the max response was -2.31%.

On to `CCCCCCCC/C=C\CCCCCCCCO`, for which the max response is 8.71%.

On to `CCC(=O)OCCc1ccccc1`, for which the max response is -0.0633%.

Consider `C=C(C)C(=O)OCC(CC)(COC(=O)C(=C)C)COC(=O)C(=C)C`, for which the max response was -3.37%.

For the compound `CC1(C)CC(N)CC(C)(CN)C1` (stereo not given), the max response is -3.48%.

Take `C#CCOC(=O)[C@@H](C)Oc1ccc(Oc2ncc(Cl)cc2F)cc1`: the max response was -0.41%.

As for `CCCCC(CC)CN1C(=O)C2C3C=CC(C3)C2C1=O` (stereo not given), the max response was 7.9%.

In the case of `COc1cc(Cl)c(OC)cc1N`, the max response is -0.316%.

Regarding `OCC(CO)(CO)COCC(CO)(CO)CO`, the max response is 0.242%.

Consider `S=C(S)NCCNC(=S)S`, for which the max response was 0.0068%.

Consider `CS(C)=O`, for which the max response was 0.892%.

For the compound `CN(C)Cc1cc(CN(C)C)c(O)c(CN(C)C)c1`, the max response was -1.39%.

Consider `COC(=O)c1ccc(I)cc1S(=O)(=O)NC(=O)Nc1nc(C)nc(OC)n1`, for which the max response was -0.424%.

On to `O=[N+]([O-])C(CO)(CO)CO`, for which the max response is -3.92%.

Take `CC(C)=CCC/C(C)=C\CO`: the max response is -0.763%.

Take `O=C(OCC1CCC2OC2C1)C1CCC2OC2C1` (stereo not given): the max response is 0.673%.

For `COC(=O)c1ccccc1C(=O)O`, the max response is -0.96%.

Turning to `CCCCCCCC/C=C\CCCCCCCCCCCCC`, the max response was -1.02%.

For the compound `O=C(O)c1cc2ccccc2cc1O`, the max response is 7.01%.

For `Nc1cc(Cl)c(O)c(Cl)c1`, the max response is -5.8%.
